Experimental data from ChEMBL document CHEMBL3988442, “University of Dundee, Small-Polar-MMV Screening Library” (2021).
The whole screen tested about 48,000 compounds, of which about 13,000 (27%) showed an effect of 50% or more. The list shows a part of the results.

test system: Wolbachia pipientis; experiment: Anti-Wolbachia Cell-Based Screen; assay type: functional; design: scale not given: in the data most compounds retested in dose-response had high values; conditions: 5 µM

Going from CCC1CN(C(=O)c2ccccc2N2CCOCC2)CCN1C(C)C (stereo not drawn) to COc1ccccc1CC(=O)N1CC[C@@]2(CCCO2)[C@@H](OC)C1, the “Percent Effect” value falls from 8.112% to 3.075%.

Compared with CCNC(=O)C1CCN(c2cc(-c3ccccc3F)nc3ccnn23)C1 (stereo not drawn), CC1CCN(c2nc3c(cnn3-c3ccccc3)c(=O)[nH]2)CC1 is higher in “Percent Effect” value: -1.287% for the first, 0.2654% for the second.

First: COc1ccccc1CN1C[C@@H](F)[C@@H](OCc2nc3ccccc3[nH]2)C1
Second: COc1ccccc1CC(=O)N1CCC(NCc2cccnc2)CC1
The “Percent Effect” value of the first is higher: 0.7932% for the first, -3.091% for the second.

Compared with CCn1cncc1CN1CCc2nc3sccc3c(=O)n2CC1, Cl.Cn1cncc1CN1CCc2nc3sccc3c(=O)n2CC1 is higher in “Percent Effect” value: 89.02% for the first, 103.5% for the second.

First: CC(=O)NCc1nnc2n1CCN(c1nc(C)nc3sccc13)CC2
Second: Cc1ccsc1C(=O)N1CCc2ncc(CN3CCCC3)n2CC1.O=C(O)C(F)(F)F
The “Percent Effect” value of the first is higher: -5.354% for the first, -31.81% for the second.

First: Cc1ccc(CN2CCNC(C(=O)NC3CC3)C2)cc1C (stereo not drawn)
Second: CC1CCCN(c2ccccc2OCC(=O)NC2CC2)C1 (stereo not drawn)
The “Percent Effect” value of the first is higher: 34.83% for the first, -2.178% for the second.

Compared with CC(NC1CCN(CCS(C)(=O)=O)CC1)c1ccc(Cl)cc1 (stereo not drawn), Cc1ncsc1CCC(=O)NC1CCN(c2ccc(Cl)nn2)CC1 is higher in “Percent Effect” value: -9.034% for the first, -3.367% for the second.

Compared with O=C(Nc1ccc(-n2cncn2)c(F)c1)C1CCN(C(=O)C2CC2)CC1, O=C(Nc1ccc(OCc2cccc(F)c2)c(F)c1)C1COCCO1 (stereo not drawn) is lower in “Percent Effect” value: -16.72% for the first, -24.38% for the second.

First: CC1CCN(c2nccn3c(=O)[nH]nc23)CC1
Second: NC1CCN(c2nccn3c(=O)[nH]nc23)CC1
The “Percent Effect” value of the first is lower: 109.7% for the first, 124.1% for the second.

First: NS(=O)(=O)CC1CCN(c2ncccc2C(F)(F)F)CC1
Second: O=C(NC1CCN(c2nccs2)CC1)c1cccs1
The “Percent Effect” value of the first is higher: -0.5729% for the first, -6.975% for the second.

First: CC1CCN(Cc2cc(=O)[nH]c(=O)[nH]2)CC1
Second: CC1CCCN(c2nccn3c(=O)[nH]nc23)C1 (stereo not drawn)
The “Percent Effect” value of the first is lower: -40.44% for the first, 119.4% for the second.

Compared with CC(C)n1ccnc1C1CCCN(c2ncccc2C(N)=O)C1 (stereo not drawn), CC(C)CN1CCCC1c1ccc(C(=O)Nc2cccnc2)s1 (stereo not drawn) is higher in “Percent Effect” value: 2.955% for the first, 20.92% for the second.

First: c1ccc(-c2nc3c(c(NCCCn4cncn4)n2)CCNCC3)nc1
Second: Cc1nnc(CN2CCCCC2c2nc(-c3ccccc3)no2)s1 (stereo not drawn)
The “Percent Effect” value of the first is higher: -4.021% for the first, -13.6% for the second.

First: COc1ccc(C(CO)NC(=O)Nc2cccnc2)cc1 (stereo not drawn)
Second: O=C1CC(c2ccc(C(=O)O)cc2)c2ncn(-c3cccnc3)c2N1 (stereo not drawn)
The “Percent Effect” value of the first is lower: -17.84% for the first, -9.053% for the second.

First: Cc1nnc(C(C)N(C)Cc2c(C)nn(-c3ccccc3C)c2C)o1 (stereo not drawn)
Second: CCN(C(c1cccnc1)c1cc(C)cc(C)c1)S(C)(=O)=O (stereo not drawn)
The “Percent Effect” value of the first is lower: -9.364% for the first, 1.72% for the second.

Going from CCn1nnnc1-c1cccc(NC(=O)COC2CCCC2)c1 to CC(C)CN1CCCC1c1ccc(C(=O)Nc2cn(C)nn2)s1 (stereo not drawn), the “Percent Effect” value rises from 5.943% to 6.317%.

Going from CCc1noc(C(C)N2CCCN(Cc3noc(C4CC4)n3)CC2)n1 (stereo not drawn) to CCc1noc(C(C)N2CCN(Cc3noc(C4CC4)n3)CC2)n1 (stereo not drawn), the “Percent Effect” value falls from 8.614% to 3.435%.

Going from CCCc1nc(CN2CCN(C(C)c3nc(C4CC4)no3)CC2)no1 (stereo not drawn) to CCc1nc(CN2CCN(C(C)c3nc(C4CC4)no3)CC2)no1 (stereo not drawn), the “Percent Effect” value falls from 124.6% to 112.7%.

First: CCCc1nc(CN2CCN(Cc3noc(CCC)n3)CC2)no1
Second: Cc1cc(C)c2nc(CN3CCC(N4CCOCC4)CC3)cc(O)c2c1
The “Percent Effect” value of the first is higher: 0.9498% for the first, -11.95% for the second.

Compared with CS(=O)(=O)N1CCC2(CCCN(c3ncc(F)cn3)C2)C1 (stereo not drawn), CCS(=O)(=O)N1CCC2(CCCN(c3ncc(F)cn3)C2)C1 (stereo not drawn) is lower in “Percent Effect” value: 6.577% for the first, -3.984% for the second.

First: Cc1cnc(N2CCC3(CCCN(c4ncc(F)cn4)C3)C2)nc1 (stereo not drawn)
Second: Fc1cnc(N2CCCC3(CCN(c4ncccn4)C3)C2)nc1 (stereo not drawn)
The “Percent Effect” value of the first is higher: 103% for the first, 88.49% for the second.

First: O=S(=O)(C1CC1)N1CCC2(CCCN(c3ncc(F)cn3)C2)C1 (stereo not drawn)
Second: CCCS(=O)(=O)N1CCC2(CCCN(c3ncc(F)cn3)C2)C1 (stereo not drawn)
The “Percent Effect” value of the first is lower: -1.558% for the first, 14.12% for the second.

First: Cc1cnc(N2CCCC3(COCCN(c4nccs4)C3)C2)nc1 (stereo not drawn)
Second: Cc1cnc(N2CCOC3(CCCN(c4ncccn4)C3)C2)nc1 (stereo not drawn)
The “Percent Effect” value of the first is higher: -8.565% for the first, -13.37% for the second.

Going from Cc1cnc(N2CCCC3(CCOCC3)C2)nc1 to COc1ccc(C)cc1CC(=O)N1CC[C@@]2(CCCO2)[C@@H](O)C1, the “Percent Effect” value rises from 109.2% to 110.1%.

Going from Cc1oc(-c2ccsc2)nc1CC(=O)NCCS(C)(=O)=O to NCC(=O)N1CCCC1c1ccc(C(=O)NCc2ccoc2)s1 (stereo not drawn), the “Percent Effect” value falls from -2.536% to -13.99%.

Compared with CN(C)CCOCC1CN(C(=O)c2cscn2)Cc2ccnn2C1 (stereo not drawn), COc1ccc(CC(=O)N2CC[C@H](CO)[C@H](O)C2)c(OC)c1 is higher in “Percent Effect” value: -0.6425% for the first, 2.348% for the second.

Compared with CCCN1Cc2cc(Br)ccc2OCC1=O, CCN(CC)C1COc2ccc(Br)cc2C1=O (stereo not drawn) is higher in “Percent Effect” value: 11.44% for the first, 104.3% for the second.

First: CCN(CC)C1COc2c(cc(Br)c(C)c2Br)C1=O (stereo not drawn)
Second: CCN(CC)C1COc2c(cc(Br)c(C)c2C)C1=O (stereo not drawn)
The “Percent Effect” value of the first is lower: 114.2% for the first, 131.7% for the second.

First: Cc1c(Br)cc2c(c1C)OCC(N(C)C)C2=O (stereo not drawn)
Second: COc1ccc(Br)cc1CC(=O)N1CCCC1
The “Percent Effect” value of the first is higher: 95.66% for the first, 26.87% for the second.

Compared with COCCN1C(=O)[C@H]2CC[C@@H]1CN(C(=O)COc1ccc(F)c(Cl)c1)C2, CN1CCCC1c1ccc(C(=O)N2CCc3ccccc3C2)s1 (stereo not drawn) is higher in “Percent Effect” value: 1.148% for the first, 10.54% for the second.

First: CC(C)c1cc(C(=O)NCCN2CCCS2(=O)=O)n[nH]1
Second: CN1CCCC1c1ccc(C(=O)Nc2c3c(nn2C)CCC3)s1 (stereo not drawn)
The “Percent Effect” value of the first is lower: -2.781% for the first, 105.6% for the second.

First: COc1ccccc1CC(=O)N1CC[C@H](O)[C@]2(CCCO2)C1
Second: O=C(Nc1nnc(N2CCCCC2)[nH]1)c1cccs1
The “Percent Effect” value of the first is higher: 123.7% for the first, 3.867% for the second.

Going from Cn1nc2c(c1NC(=O)c1cccs1)CCC2 to Cn1nc2c(c1NC(=O)c1ccc(C3CCCN3C3CCC3)s1)CCC2 (stereo not drawn), the “Percent Effect” value falls from 116% to 91.78%.

Compared with Cc1cncc(NCC(O)c2ccco2)n1 (stereo not drawn), Clc1ccc(OCCNC2(c3ccc(Br)cc3)CCOCC2)cc1 is higher in “Percent Effect” value: 11.88% for the first, 18.48% for the second.
